Results: PubChem BioAssay (Tox21)
Records with an inconclusive call do not appear. Where a call stands in place of a potency, no number is given. Calls of active or inactive are those of the source. Calls come from the whole dose curve.

Each compound was assayed against Acetylcholinesterase (Homo sapiens) (UniProt P22303) (assay: Acetylcholinesterase (AChE) small molecule antagonists: fluorescence cell-based qHTS assay (AID 1347398; note: nearly all actives have a fitted effect of over 50% in size)). Conditions: SH-SY5Y cells; Potency: AChE activity; outcome: AChE activity; series mostly up to 115 µM.
Sequence of Acetylcholinesterase (Homo sapiens) (P22303 whole entry, looked up): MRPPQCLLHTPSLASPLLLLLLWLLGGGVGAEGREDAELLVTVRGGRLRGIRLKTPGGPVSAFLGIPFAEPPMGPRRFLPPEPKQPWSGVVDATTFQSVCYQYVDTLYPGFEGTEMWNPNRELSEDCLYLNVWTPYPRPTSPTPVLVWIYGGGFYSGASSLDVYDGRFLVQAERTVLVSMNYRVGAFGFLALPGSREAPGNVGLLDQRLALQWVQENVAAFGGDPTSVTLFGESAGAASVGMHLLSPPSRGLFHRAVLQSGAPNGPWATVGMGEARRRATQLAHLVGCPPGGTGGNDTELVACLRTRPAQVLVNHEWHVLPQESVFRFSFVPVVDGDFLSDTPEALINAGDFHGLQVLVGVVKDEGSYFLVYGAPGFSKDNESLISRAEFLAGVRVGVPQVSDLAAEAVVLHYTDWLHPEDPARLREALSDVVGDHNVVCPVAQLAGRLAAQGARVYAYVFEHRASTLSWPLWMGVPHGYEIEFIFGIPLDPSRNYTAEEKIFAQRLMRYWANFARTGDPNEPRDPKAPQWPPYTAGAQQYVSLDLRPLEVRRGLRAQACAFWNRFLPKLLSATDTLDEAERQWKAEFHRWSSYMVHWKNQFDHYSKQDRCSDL
Summary of the method: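 SH-SY5Y cells (2000/well), attached overnight, incubated with compound 30 min at 37 C. Acetylthiocholine plus Thiolite Green then added for 40 min at room temperature. Thiocholine fluorescence (Ex/Em 490/520 nm) reports cellular AChE activity.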
For CO[C@H]1C=CO[C@@]2(C)Oc3c(C)c(O)c4c(O)c(c5c(c4c3C2=O)=NC2(CCN(CC(C)C)CC2)N=5)NC(=O)/C(C)=C\C=C/[C@H](C)[C@H](O)[C@@H](C)[C@@H](O)[C@@H](C)[C@H](OC(C)=O)[C@@H]1C, the Potency was “inactive”.
With CC(=O)Nc1cccc(O)c1 the Potency was “inactive”.
CC(=O)OCC(=O)[C@@]1(O)CC[C@H]2[C@@H]3CCC4=CC(=O)C=C[C@]4(C)[C@H]3[C@@H](O)C[C@@]21C was tested, and the Potency was “inactive”.
For N#Cc1ccc(C(=O)O)cc1, the Potency was “inactive”.
With CN(C)[C@@H]1C(=O)C(C(N)=O)=C(O)[C@@]2(O)C(=O)C3=C(O)c4c(O)cccc4C[C@H]3C[C@@H]12 the Potency was “inactive”.
For O=c1oc(=O)c2cc3c(=O)oc(=O)c3cc12, the Potency was “inactive”.
With CCCCCCCCCCCCN1CCCC1=O the Potency was “inactive”.
COc1ccc(Nc2ccc(OC)cc2)cc1 was tested, and the Potency was “inactive”.
In the case of COc1ccc([C@@H]2Sc3ccccc3N(CCN(C)C)C(=O)[C@@H]2OC(C)=O)cc1, the Potency is reported as “inactive”.
In the case of CC1=Nc2ccccc2C1(C)C, the Potency is reported as “inactive”.
With CC(C)(C(=O)c1cccnc1)c1cccnc1 the Potency was “inactive”.
In the case of OCCN1C[C@H](O)[C@@H](O)[C@H](O)[C@H]1CO, the Potency is reported as “inactive”.
With c1ccc2ncccc2c1 the Potency was “inactive”.
In the case of CC(CN(CCN(CC(C)OCCO)CC(C)OCCO)CC(C)OCCO)OCCO (stereo not given), the Potency is reported as “inactive”.
With CC(=O)CC(C)(C)C1CCCCC1 the Potency was “inactive”.
NCc1cccc(CN)c1 was tested, and the Potency was “inactive”.
CCC(=O)OCCc1ccccc1 was tested, and the Potency was “inactive”.
For CCC(C)(O)CCCC(C)C (stereo not given), the Potency was “inactive”.
In the case of Cc1c(-c2cccnc2)c2ccccc2n1CCCCC(=O)O, the Potency is reported as “inactive”.
In the case of CCOC(=O)/C=C/C(=O)O, the Potency is reported as “inactive”.
For CC1=CC(C)(C)Nc2ccccc21, the Potency was “inactive”.
In the case of NC(=O)Nc1nc2ccccc2[nH]1, the Potency is reported as “inactive”.
O=Cc1ccccc1Cl was tested, and the Potency was “inactive”.
For Fc1ccccc1[C@@H](F)COC1CCC(Nc2ncnc3[nH]ncc23)CC1 (stereo not given in full), the Potency was “inactive”.
Cc1cc(Nc2ccc(O)cc2)ccc1N was tested, and the Potency was “inactive”.
With O=C(O)CCC(=O)O the Potency was “inactive”.
For C=CCCC=C, the Potency was “inactive”.
With O=[N+]([O-])C(CO)(CO)CO the Potency was “inactive”.
CC(=O)c1ccc2ccccc2c1 was tested, and the Potency was “inactive”.
With O=C(O)c1ccccc1C(=O)O the Potency was “inactive”.
In the case of CC(C)CC(C)O (stereo not given), the Potency is reported as “inactive”.
For Nc1ccc(S(=O)(=O)Nc2ccc(Cl)nn2)cc1, the Potency was “inactive”.
ONc1ccccc1 was tested, and the Potency was “inactive”.
CC(=O)CC(=O)Nc1ccccc1C was tested, and the Potency was “inactive”.
In the case of CC(C)C(=O)c1ccccc1, the Potency is reported as “inactive”.
With O=[N+]([O-])c1cccc(S(=O)(=O)O)c1 the Potency was “inactive”.
CC(=O)N1C[C@H](O)C[C@H]1C(=O)O was tested, and the Potency was “inactive”.
In the case of CC(=O)OCC(=O)[C@H]1CC[C@H]2[C@@H]3CCC4=CC(=O)CC[C@]4(C)[C@H]3CC[C@]12C, the Potency is reported as “inactive”.
O=C(O)CC(C(=O)O)S(=O)(=O)O (stereo not given) was tested, and the Potency was “inactive”.
For O=[N+]([O-])c1cccc(Cl)c1, the Potency was “inactive”.
